TbREL1 inh – TbREL1 inhibition, primary screen; inhibition, % at 9.66 µM; 0.49% of 89,000 active; AID 1117264; TbREL1 RNA ligation, FRET fluorescence;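 active = inhibition above the mean inhibition across all screened compounds plus 3 SD, cut at about 11% in these data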;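 also: 0% = plate median of test wells and 100% = NSC42067 control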
Target sequence (P86926 whole entry, looked up): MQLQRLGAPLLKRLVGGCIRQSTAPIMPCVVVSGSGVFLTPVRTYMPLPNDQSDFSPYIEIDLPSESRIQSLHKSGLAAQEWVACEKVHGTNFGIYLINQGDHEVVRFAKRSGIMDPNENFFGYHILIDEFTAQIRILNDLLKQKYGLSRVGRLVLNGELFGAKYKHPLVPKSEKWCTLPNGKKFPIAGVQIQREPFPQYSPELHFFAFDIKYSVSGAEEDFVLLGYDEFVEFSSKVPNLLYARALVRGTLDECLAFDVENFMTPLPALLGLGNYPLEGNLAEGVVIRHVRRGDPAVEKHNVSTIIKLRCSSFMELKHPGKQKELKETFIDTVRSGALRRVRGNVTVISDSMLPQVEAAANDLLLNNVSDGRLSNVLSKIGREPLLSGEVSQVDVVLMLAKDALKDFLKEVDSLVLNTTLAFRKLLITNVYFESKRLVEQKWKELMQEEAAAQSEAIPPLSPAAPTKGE
TbREL1 confirm – TbREL1 inhibition, confirmation; 37% of 390 active; inhibition, % at 9.66 µM; AID 1117282; shares compounds with TbREL1 inh; TbREL1 RNA ligation, FRET fluorescence;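 active = mean inhibition across replicates above a set limit taken from the earlier primary screen, cut at about 11% in these data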;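 also: 0% = REL1 with substrate and DMSO and 100% = REL1 plus control inhibitor NSC42067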
Numbers without * were called inactive. The entries come from a sample that favours hits as a whole.

SMILES | TbREL1 inh | others
COCCCNC(=O)C[C@H]1C(=O)N(Cc2ccc(OC)cc2)C2=CCCCC[C@@]21C(=O)OC | -8
O=C(O)CCc1ccc(-c2ccccc2)n1CC(=O)O | -3
COC(=O)C1=CC[C@@H](NC(=O)OC(C)(C)C)[C@H](O)[C@H]1O[Si](C)(C)C(C)(C)C | -2
CCCOc1ccc(N)cc1N | 12* | TbREL1 confirm=6
O=c1c2cc3cc4c(cc3nc2ncn1CCc1ccccc1)OCO4 | 15* | TbREL1 confirm=2
CCCC1CCC2(CC1)CCC2OC(=O)Nc1ccccc1C (stereo unspecified) | 5
Nc1ccccc1SCc1cn2cccnc2n1 | 0
c1ccc2c(C[C@@H]3CNCCN3CCCCC3CCCCC3)cccc2c1 | 14* | TbREL1 confirm=11
Cc1ccc(C(=O)N2CCC(C(=O)c3ccc(Cl)cc3)CC2)cc1 | 0
O=C(/C=C/c1cn(-c2ccccc2)nc1-c1cccnc1)NCCN1CCOCC1 | 2
O=c1c2c([N+](=O)[O-])cc([N+](=O)[O-])cc2sn1Cc1ccccc1 | -2
CCn1c2ccccc2c2cc(NC(=O)COC(=O)c3ccc(F)cc3F)ccc21 | 2
C=CCn1c(COc2ccccc2)nnc1SCC(=O)Nc1ccc(S(=O)(=O)Nc2cc(C)nc(C)n2)cc1 | -3
COC(=O)[C@]12C[C@H](CC(=O)N3CCN(C(=O)c4ccco4)CC3)C(=O)N(Cc3ccc(Cl)cc3Cl)C1=C[C@H](C(C)C)O[C@@H]2C1CC1 | -3
COc1ccccc1C(CC(=O)c1ccccc1)C(=O)c1ccccc1 (stereo unspecified) | 11* | TbREL1 confirm=-1
C[C@H]1[C@@H](OC(=O)Nc2ccccc2F)CC[C@@]23CCCN2C(=O)CCC[C@@H]13 | -6
CCC[C@H]1[C@@H](NC(=O)C2CCCCC2)CC[C@@]23CCCN2C(=O)CCC[C@@H]13 | 36* | TbREL1 confirm=0
Nc1ccc2c(c1)nnn2-c1ccccc1 | -1
CCOc1cc(C(=O)Nc2ccc(S(=O)(=O)Nc3cc(C)on3)cc2)cc(OCC)c1OCC | 61* | TbREL1 confirm=2
O=C(CCn1nnc(-c2cccs2)n1)N1CCCCC1 | 0
O=C1C2C(CC3c4ccccc4CCN32)CN1c1ccccc1 (stereo unspecified) | -3
Cc1ccccc1CN[C@@H]1CC[C@@]23CCCN2C(=O)CCC[C@H]3C1 | 11
CC(C)c1csc2nc3n(c(=O)c12)CCCCC3 | 5
CCCC1CCC2(CC1)CCC2OC(=O)Nc1cc(C)cc(C)c1 (stereo unspecified) | 0
Cc1ccc(-n2c(SCC(=O)c3ccc(F)cc3)nnc2-c2cnccn2)cc1 | -4
SMILES | TbREL1 inh | others
Oc1ccc(-c2cn3c(n2)SCC3)cc1 | -3
O=C(Nc1nc2ncccn2c1-c1ccccc1)c1ccc(F)cc1 | 1
CCN=C1NC(c2ccc(C(F)(F)F)cc2)C(C(=O)OC)=C(C)N1Cc1cccc(C(F)(F)F)c1 (stereo unspecified) | 7
COc1ccc(-c2cnnc(N/N=C/c3ccc(OC)c(OC)c3)n2)cc1 | 11* | TbREL1 confirm=-2
O=C(CN1C(=O)CCSc2ccccc21)Nc1ccc(Cl)cc1 | 3
O=C(Nc1ccc(N2C(=O)CC(c3ccccc3)C2=O)c(Cl)c1)c1ccccn1 (stereo unspecified) | 5
C=CCn1c(COc2ccc(Cl)cc2)nnc1SCC(=O)c1ccccc1 | -4
CC[C@@H](OP(=O)(O)[C@@H](C)N)C(=O)O | 2
Cc1cc(C)nc(SCC(=O)Nc2nccs2)n1 | 0
O=C(NCC(c1ccccc1)c1ccccc1)[C@H](Cc1ccccc1)NC1(C(=O)NC2CCCCC2)CCC1 | -3
Cc1nc2ccc(NC(=O)c3c(Cl)cccc3Cl)cc2c(=O)[nH]1 | 7
COC(=O)C1=C(C)N(Cc2ccc(C(F)(F)F)cc2)C(=NCc2ccc(C(F)(F)F)cc2)NC1c1ccccc1C(F)(F)F (stereo unspecified) | 17* | TbREL1 confirm=24*
Cc1nc(S/C(=C/c2ccc(-c3ccc(C(=O)O)cc3)o2)C(=O)O)n[nH]1 | 21* | TbREL1 confirm=17*
COc1cccc(C(=O)N[C@H](C(=O)N2CCC[C@H]2C(=O)NCc2ccccc2)C2CCCCC2)c1 | -2
CCOC(=O)c1cccc(-c2cc(C(=O)OC)c3n(c2=O)CCC3)c1 | -2
Cc1ccc(C)c(NC(=O)[C@@H]2CCCN2S(=O)(=O)c2cccc3cccnc23)c1 | -4
O=C1c2ccccc2-c2nccnc21 | -1
COC(=O)c1ccc(N2C(=O)CC(Sc3n[nH]c(C)n3)C2=O)cc1 (stereo unspecified) | 3
O=C1NC(=S)S/C1=C\c1ccc(SCc2ccccc2)o1 | 43* | TbREL1 confirm=7
COC(=O)C1=C(C)N(Cc2ccccc2C(F)(F)F)C(=NCc2ccc(OC)cc2)NC1c1ccccc1 (stereo unspecified) | 13* | TbREL1 confirm=16*
Cc1ccc(CSc2nnc(-c3ccccc3)n2Cc2ccco2)cc1 | 2
Cc1cc(=O)c(C(=O)O)nn1-c1ccccc1[N+](=O)[O-] | 1
Cc1cc(Oc2cccnc2)ccc1NC(=O)Cc1c(C)[nH]c2ccccc12 | -3
COC(=O)C(CC(=O)c1ccccc1)CC(=O)c1ccccc1 | 2
Cc1cc(C)n(CCC(=O)N/N=C/c2ccc(Cl)c([N+](=O)[O-])c2)n1 | -3
SMILES | TbREL1 inh | others
Cc1ccc(OCCn2c(=O)sc3ccccc32)cc1 | 3
Cc1ccc(NC(=O)CSc2nc(C)cc(=O)[nH]2)c(C)c1 | 0
CN1CCC(N[C@@H](Cc2c[nH]c3ccccc23)C(=O)NCCCc2ccccc2)(C(=O)NCCc2c[nH]c3ccccc23)CC1 | -2
CCC[C@H]1[C@@H](NCc2ccccc2)CC[C@@]23CCCN2C(=O)CCC[C@@H]13 | -3
COc1ccc2c(c1)C[C@@H]1CC(C)(C)CN1S2(=O)=O | -3
Cc1ccc(-n2c(SCC(=O)Nc3cccc4ccccc34)nnc2-c2cccs2)cc1 | 0
N#CCSc1nc2ccccc2o1 | 5
CCc1ccc(NC(=O)C[n+]2cc(-c3ccc(C)cc3)n3c2CCC3)cc1 | 13* | TbREL1 confirm=14*
CC1(C)CC(=O)C=C(Nc2ccccc2NC(=O)c2ccc(F)cc2F)C1 | -5
C[C@@H]1CN=C2N(CCNC(=O)CCC3CCCCC3)[C@H](Cc3ccc(O)cc3)CN21 | 5
O=C(Nc1ccc(Cl)cc1)C1CCCN1S(=O)(=O)c1cccnc1 (stereo unspecified) | -2
O=C(O)c1ccc(N2C(=O)CSC2=S)cc1 | 3
COc1cccc(NC(=O)C2CCCN2C(=O)NC2CCC(C)CC2)c1 (stereo unspecified) | -1
O=C(OCc1cn(Cc2ccccc2Cl)nn1)N1CCOCC1 | 4
O=C(O)c1cc(Sc2ccc(Br)cc2)nc2ccccc12 | 0
Cc1ccc(CN[C@@H]2CC[C@@]34CCCN3C(=O)CCC[C@H]4C2)o1 | 0
Cc1ccc(C(=O)NN2C(=O)c3ccc(S(=O)(=O)c4ccc(C(=O)O)cc4)cc3C2=O)cc1 | 3
C=CCN=C1NC(c2ccccc2C(F)(F)F)C(C(=O)OC)=C(C)N1Cc1ccc(C(F)(F)F)cc1 (stereo unspecified) | 14* | TbREL1 confirm=18*
N=C1S/C(=C\c2ccc(-c3ccccc3C(=O)O)o2)C(=O)N1c1ccc2c(c1)OCO2 | 2
COC(=O)[C@]12C[C@H](CC(=O)N3CCN(C(=O)c4ccco4)CC3)C(=O)N(Cc3ccc(Cl)cc3Cl)C1=C[C@H](COCc1ccccc1)O[C@@H]2C | -6
Oc1ccc(-c2cn3c(n2)SCC3)cc1O | 17* | TbREL1 confirm=41*
CC(C)(C)OC(=O)NC(Cc1ccccc1)C1CC(C#N)C(=O)O1 (stereo unspecified) | -3
